TCR activator = Activators of T cell receptors: qHTS campaign; AID 504894, 2011; 330,000 tested, under 10 active; Potency, µM (doses to about 9.22 µM), for inactives: top-dose activation of IL-2 secretion, hits mostly activators; primary human leukocytes, anti-CD3, IL-2 HTRF, 48 h; also: % of control where 0% means no effect
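Activity was scored as IL-2 release from primary human leukocytes given only a TCR signal (a-CD3 beads) plus compound for 48 hr. Detection used a two-antibody HTRF format read at 665nm.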
ClpP mod = qHTS Assay for Activators of ClpP; ATP-dependent Clp protease proteolytic subunit (Bacillus subtilis (strain 168)), P80244; purified B. subtilis ClpP, FRET peptide cleavage, 20 min; Potency, µM (highest dose often 57.5 µM), for the others: top-dose activity change, negative = active; 340,000 compounds, 1.9% hits; AID 651965, 2013; active = well fitted falling curve with a large enough effect; inconclusive = small, poorly fitted or top-dose-only effect; inactive = no such curve, though single readings can be large or run the other way; also: potency is read from the fitted curve at half-maximal effect; the source files actives as falling curves though it sought activators and does not explain the sign; nearly all actives have a fitted effect of over 65% in size
Target sequence (P80244 whole entry, looked up): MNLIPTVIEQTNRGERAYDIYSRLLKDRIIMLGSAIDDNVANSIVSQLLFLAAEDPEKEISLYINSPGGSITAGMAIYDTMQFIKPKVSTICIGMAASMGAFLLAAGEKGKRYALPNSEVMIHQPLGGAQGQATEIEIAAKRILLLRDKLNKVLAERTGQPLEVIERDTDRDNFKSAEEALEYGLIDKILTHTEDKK
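Purified B. subtilis ClpP, 10 microg/mL final in Tris/HCl pH8 with KCl, BSA, glycerol and Tween-20, cleaved an Abz/nitrotyrosine-quenched decapeptide. Fluorescence (ex 320, em 430) was read at 0 and 20 min at room temperature. Delta was normalized to 5.8 microM ADEP and DMSO/no-enzyme controls.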
A549 tox = Nrf2 qHTS screen for inhibitors: counterscreen for cytotoxicity. Potency, µM (doses to about 46 µM), inactives show at the highest dose activity change, negative = cytotoxicity, actives largely listed as inhibitors. 390,000 compounds, 0.16% hits. A549 ARE-Fluc cells, CellTiter-Fluor viability, 18-24 h; also: potency is read from the fitted curve at half-maximal effect; % is scaled to controls: 0 for no effect and ±100 for the full control effect
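A549 ARE_Fluc cells in 5% FBS OPTI-MEM were exposed to compounds in concentration-response for 18-24 h at 37 deg C. Viability was read by CellTiter-Fluor fluorescence (Ex 405/Em 525) after 30 min, before the luciferase read.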
miR-21 act = qHTS Assay for Modulators of miRNAs and/orActivators of miR-21 | HeLa miR-21 FLuc reporter, luciferase, 48 h | Potency, µM (highest dose often 38.3 µM), for inactives: top-dose activity change, positive = activation, actives largely listed as activators | 340,000 tested, under 10 active | AID 2288, 2010;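 also: % of control where 0% means no effect; miR-21 action dims this reporter so a rising signal means less miR-21 action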
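Using DMEM plus 10% FBS, HeLa miR-21-FLuc cells are incubated with test compounds (final up to about 40uM) for 48 hours; firefly luciferase signal is then imaged following reagent-mediated lysis.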
Nrf2 inh = Nrf2 qHTS screen for inhibitors | A549 ARE-Fluc reporter, luciferase luminescence, 18-24 h | Potency, µM (titrated, usually from 46 µM), inactives show top-dose activity change, negative = inhibition, most hits filed as inhibitors | 360,000 compounds, 2.1% hits | AID 504444, 2011; also: potency is read from the fitted curve at half-maximal effect; % is scaled to controls: 0 for no effect and ±100 for the full control effect; nearly all actives have a fitted effect of over 60% in size
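Nrf2 activity is the BugLite luminescence, read 15 min after reagent at room temperature, following CellTiter-Fluor cytotoxicity readout (30 min, 37C). Compound titrations were applied for 18-24 h to 5000 A549 ARE_Fluc cells/well in 5% FBS OPTI-MEM.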
Nrf2 activator = qHTS of Nrf2 Activators; Potency, µM (titrated, usually from 46.1 µM), inactives show top-dose activation, most hits filed as activators; AID 624171, 2012; AREc32 ARE-luciferase reporter (MCF7-derived line), luminescence, 24 h; 410,000 compounds, 0.31% hits; also: potency is read from the fitted curve at half-maximal effect; % of control where 0% means no effect; nearly all actives have a fitted effect of over 65% in size
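For detection, Steady-Glo was added and plates sat 30 min at RT; before that, AREc32_Fluc cells grown overnight in OPTI-MEM/5% FBS had been treated with 23 nL compound for 24 hr at 37 deg C.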
* hit, by the source's call; ? = inconclusive; · = not tested or not shown; ! = a repeat was not active; [ ] = dose if it differs, or a comment. An excerpt weighted towards active compounds, which were near 3.7% of everything screened. Unless noted, calls follow the shape of the dose curve; as a rule, active = well fitted curve in the direction sought with a large enough effect; inconclusive = small, poorly fitted or top-dose-only effect, or another doubt; inactive = no such curve, though single readings can be large; an effect the other way counts as inactive or inconclusive.

SMILES	TCR activator	ClpP mod	A549 tox	miR-21 act	Nrf2 inh	Nrf2 activator
CCOc1ccc(NC(=O)CN(C)C(=O)CCN2C(=O)C3CC=CCC3C2=O)cc1OCC (centres undefined)	-68%	-1%	-4%	·	10%	-1%
COc1ccc(CNC(=O)CCCN2C(=O)CCn3nc(-c4cn(C)c5ccccc45)cc32)cc1	·	-7%	7%	-14%	·	3%
Cc1cc(C)cc(NC(=O)C(=O)NCC(c2ccc3c(c2)OCO3)N2CCOCC2)c1 (centres undefined)	·	1%	-1%	-8%	·	1%
COc1ccc2c(c1)c(CC(=O)Nc1ccc(C(C)=O)cc1)c(C)n2C(=O)c1ccc(Cl)cc1	-11%[46.1 µM]	-3%	?	0%	23µM*	6%
CCOC(=O)c1c(-c2ccccc2)csc1NC(=O)c1nn(CC)cc1Br	-1%	32µM*	-8%	1%	?	0%
COc1ccc(-c2cc(OC(=O)c3ccccc3C)c3c(C)oc(C)c3c(=O)c2)cc1	·	1%	-14%	2%	6%	7%
Oc1ccc(CNc2ccc(F)cc2Cl)c2cccnc12	·	·	-17%	·	?	·
O=C(COc1ccc(S(=O)(=O)NC2CCCCC2)cc1)N1CCN(c2ccc(F)cc2)CC1	-2%	-2%	1%	2%	15µM*	0%
CCOC(=O)c1ccc(NC(=O)c2ccc(CN3CCc4ccccc4C3)cc2)cc1	2%	0%	?	15%	23µM*	0%
COc1ccc2c(c1)c(=O)oc1cc(OCC(=O)NC3CCCCC3)ccc12	-28%	8.9µM*	·	-3%	-43%	0%
Cn1c(CN2CCCCC2)nc2cc(NC(=O)c3ccc(Cl)cc3)ccc21	-7%	-4%	-5%	19%	5.8µM*	0%
COc1cc(Cl)ccc1OCc1cc(C(=O)NC(C)Cc2cccnc2)no1 (centres undefined)	3%	28µM*	1%	-19%	?	3%
COc1ccc(OC)c(CC2C(=O)Nc3ccc(Br)cc32)c1 (centres undefined)	·	4%	0%	?	23µM*	-1%
Oc1cc2cc(-c3csc(-c4ccc(F)cc4)n3)cc3c2n1CCC3	·	-7%	·	·	·	·
Cc1ccc(S(=O)(=O)NC(C)(C)CN2CCCCC2)cc1	4%	2%	1%	1%	-4%	-1%
CCCCn1cc(S(=O)(=O)c2ccc(CC)cc2)c(=O)c2cc(F)c(N3CCCC(C)C3)cc21 (centres undefined)	·	16µM*	4%	-7%	-26%	0%
COc1cc2c(cc1OC)C(c1cc3cc4c(cc3[nH]c1=O)OCO4)N(C(=O)C1CC1)CC2 (centres undefined)	5%[46.1 µM]	25µM*	2%	-9%	-23%	-1%
O=C(COc1cccc(Br)c1)N/N=C1\CCCc2ccccc21	16%	·	1%	-2%	0%	0%
CCC1(c2ccc(F)cc2)NC(=O)N(CC(=O)Nc2cccc(S(=O)(=O)N3CCOCC3)c2)C1=O (centres undefined)	-3%	-1%	6%	·	-24%	3%
CN(Cc1ccccc1F)C(=O)c1cccc(NC(=O)CC2SC(N3CCCCC3)=NC2=O)c1 (centres undefined)	0%	·	-11%	·	18µM*	4%
CCCNC(=O)Cn1nc(C)c2c(C)n(-c3ccccc3)nc2c1=O	·	-7%	11%	-1%	·	-1%
COc1ccc2c(c1)c(CC(=O)Nc1cc(C)ccc1C)c(C)n2C(=O)c1ccc(Cl)cc1	1%[46.1 µM]	-5%	-1%	-15%	-9%	4%
